Rab9 promoter act – activates the Rab9 promoter. Huh7 Rab9 promoter-luciferase reporter, luminescence, 24 h. Potency, µM (series often up to 9.22 µM), for inactives: at the highest dose activation, negative = inhibition, hits mostly activators. 2.8% of 320,000 active; also: % of control where 0% means no effect; nearly all actives have a fitted effect of over 60% in size
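Rab9 promoter-driven luciferase in stably transfected Huh7 cells; 1500 cells/well rested 2 h, exposed to compound in DMSO for 24 h at 37 °C, 5% CO2. Luminescence read 10 min after adding luciferase reagent at ambient temperature.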
NPC1 prom act – activators of NPC1 promoter; Potency, µM (doses to about 9.22 µM), without a hit: at the top dose activation, actives largely listed as activators; 2.4% of 320,000 active; Huh7 NPC1 promoter luciferase reporter, 24 h; AID 485313; also: % of control where 0% means no effect; nearly all actives have a fitted effect of over 60% in size
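Stably transfected Huh7 (NPC1 promoter→luciferase), 1500 cells/well in Opti-MEM + 10% FBS, 2 h settle, then compound 24 h at 37 °C. Luminescence after 10 min with Amplite reagent.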
ELG1 genotoxic – inducers of genotoxicity in HEK293T ELG1-luciferase cells; HEK293T ELG1-luciferase reporter, luminescence, 16 h; 1.3% of 330,000 active; AID 504466; Potency, µM (highest dose often 46 µM), inactives show top-dose activity change, positive = activation, hits mostly activators; also: % of control where 0% means no effect; nearly all actives have a fitted effect of over 60% in size
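DMSO vehicle served as control against compound-treated ELG1-luciferase HEK293T cells; exposure lasted 16 hr at 37 °C and 5% CO2, followed by ONE-Glo luminescence detection after 30 min.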
FLuc modulator – inhibits or activates purified firefly luciferase, miR-21 counter-screen; purified FLuc, Km substrates, luminescence inhibition; 6.9% of 360,000 active; P08659; Potency, µM (highest dose often 57.5 µM), for the others: at the highest dose activity change, negative = inhibition, actives largely listed as inhibitors;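 also: plate controls were vehicle for no effect and reference inhibitor for full effect; nearly all actives have a fitted effect of over 55% in size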
Target sequence (P08659 whole entry, looked up): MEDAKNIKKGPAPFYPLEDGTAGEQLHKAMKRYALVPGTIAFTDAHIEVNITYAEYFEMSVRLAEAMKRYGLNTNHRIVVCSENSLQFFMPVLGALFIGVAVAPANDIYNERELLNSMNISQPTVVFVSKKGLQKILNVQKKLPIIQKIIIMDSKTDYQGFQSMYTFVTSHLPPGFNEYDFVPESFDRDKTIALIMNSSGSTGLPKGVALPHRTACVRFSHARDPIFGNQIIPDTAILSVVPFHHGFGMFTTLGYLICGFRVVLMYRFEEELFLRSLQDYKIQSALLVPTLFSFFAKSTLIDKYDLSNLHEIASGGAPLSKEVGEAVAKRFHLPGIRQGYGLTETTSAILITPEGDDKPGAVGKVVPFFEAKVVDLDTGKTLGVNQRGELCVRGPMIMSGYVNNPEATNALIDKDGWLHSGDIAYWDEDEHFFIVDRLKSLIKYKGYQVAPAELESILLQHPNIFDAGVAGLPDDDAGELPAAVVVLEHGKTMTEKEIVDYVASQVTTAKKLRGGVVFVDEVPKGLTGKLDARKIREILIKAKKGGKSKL
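Purified P. pyralis luciferase, 10 nM final, with Km-level 10 uM D-luciferin and 10 uM ATP in 50 mM Tris acetate pH 7.5, 10 mM Mg acetate, 0.01% Tween-20, 0.05% BSA; 6-point qHTS titration about 60 µM downward; luminescence read.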
ELG1 repair inh – ELG1-dependent DNA repair inhibition | HEK293T ELG1-luciferase reporter, luminescence, 16 h; DNA damage induced by 5-fluorouridine | Potency, µM (series often up to 46.1 µM), without a hit: at the highest dose activity change, negative = inhibition, usual class: inhibitors | 2.3% of 330,000 active | AID 504467; also: % is scaled to controls: 0 for no effect and ±100 for the full control effect; nearly all actives have a fitted effect of over 55% in size
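In this reporter screen, reduction of luminescence relative to DMSO vehicle indicated activity. Compounds and 5-fluorouridine were added together to 2,000 cells per well, incubated for 16 hr at 37 °C, then developed with ONE-Glo.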
SMN2 splice enh – enhancers of SMN2 splice variant expression. HEK293 SMN2-luciferase splicing reporter, luminescence, 30-36 h. Potency, µM (titrated, usually from 46.1 µM), for inactives: at the top dose activity change, positive = activation, hits mostly activators. 2.8% of 210,000 active. AID 1458; also: % of control where 0% means no effect; nearly all actives have a fitted effect of over 55% in size
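HEK293 cells carry an SMN2 […]–luciferase reporter in which exon 7 inclusion puts luciferase in frame. Cells were plated 10-12 h before compound addition, then incubated 30-36 h at 37C. ONE-Glo luminescence was read; sodium butyrate at 4.5 mM final served as control.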
Active calls of the source: *; u = inconclusive; x = no result shown. Shown are actives, neighbours in structure and some others; about 9.3% of the full set was active somewhere. Calls follow the shape of the dose curve; as a rule, active = well fitted curve in the direction sought with a large enough effect; inconclusive = small, poorly fitted or top-dose-only effect, or another doubt; inactive = no such curve, though single readings can be large; an effect the other way counts as inactive or inconclusive. Potency is read from the fitted curve at half-maximal effect.

SMILES	Rab9 promoter act	NPC1 prom act	ELG1 genotoxic	FLuc modulator	ELG1 repair inh	SMN2 splice enh
COc1ccc(OC)c(Nc2nc(-c3sc(NC(=O)C(C)(C)C)nc3C)cs2)c1	3.8%	-12.4%	-7.9%	-2.9%	u	-51.5%
O=C(Nc1ccc(F)cc1)c1cc(-c2ccccc2)no1	-4.4%	-3.3%	-1.6%	2.2%	4.7%	-8.1%
CCCCn1c(SCC(=O)Nc2cccc(OC)c2)nc2ccc(N3CCOCC3)cc2c1=O	-12.5%	-5.4%	-7.9%	-7.1%	u	-1.3%
CCOC(=O)c1cc(C)sc1/N=C/C1C(=O)CCCC1=O	2.6%	1.3%	-0.1%	10.0%	1.6%	5.1%
c1ccc(-c2nc3cc4ccccc4cc3[nH]2)nc1	0.631µM*	0.631µM*	0.231µM*	0.107µM*	u	0.447µM*
CCOc1cc(-c2cc(-c3ccc(C)o3)nc(N)c2C#N)ccc1O	-1.9%	2.3%	3.7%	-2.0%	16.4µM*	27.8%
Cc1cccc(C(=O)NCC(=O)N2CCN(S(=O)(=O)c3ccc4c(c3)OCCO4)CC2)c1	-1.6%	1.3%	-1.6%	2.6%	-0.6%	x
O=C(Nc1nc2ccc(Cl)cc2s1)c1cccc(N2C(=O)CCC2=O)c1	u	15.1%	u	1.35µM*	u	x
CCN(CC)S(=O)(=O)c1cccc(NC(=O)c2ccc(Br)cc2)c1	-8.3%	-5.2%	-6.8%	u	u	-30.9%
CC(=O)c1ccc(NC(=O)c2nc(-c3ccccc3)n(-c3ccc(C)cc3)n2)cc1	x	x	x	15.1µM*	x	x
CC(NC(=O)CSc1nnc(-c2cccnc2)n1N)c1ccccc1 (centres undefined)	1.7%	1.6%	0.0%	-3.0%	2.1%	10.3%
O=C(Nc1ccc(S(=O)(=O)Nc2nccs2)cc1)c1cc(-c2ccccc2)nc2ccccc12	-2.6%	-0.3%	-2.3%	u	-5.3%	20.2%
CCOC(=O)c1ccc(NC(=O)CSc2ccc3ccccc3n2)cc1	x	x	x	-17.0%	x	x
CC(=O)c1ccc(OCCCC(=O)Nc2cccc(S(=O)(=O)N3CCCCCC3)c2)cc1	x	x	-3.5%	x	u	x
COc1ccc(C(=O)Nc2cccc(NC(=O)c3ccc(OC)c(OC)c3)n2)cc1OC	7.3%	2.5%	-2.7%	8.49µM*	2.91µM*	x
CCn1cnc2cc(NCc3nc4ccccc4n3Cc3ccccc3)ccc21	2.82µM*	3.55µM*	u	5.36µM*	u	u
CCN1CCN(c2ccc(NC(=O)c3ccc4c(c3)OCO4)cc2)CC1	u	u	9.2µM*	16.9µM*	u	15.8µM*
O=C(O)CN1C(=O)/C(=C\c2cccc(OCc3ccccc3F)c2)SC1=S	-2.9%	8.2%	4.6%	21.3µM*	-0.9%	x
O=C(/C=C/c1ccco1)N1CCc2ccccc21	0.794µM*	1.78µM*	1.03µM*	2.13µM*	u	10µM*
Cc1ccc(OC(C)C(=O)Nc2ccncc2)cc1C (centres undefined)	3.6%	-6.4%	-9.5%	-3.1%	u	x
Cc1ccc(NC(=O)c2cc(-c3ccc(C)o3)nc3ccccc23)cc1	8.7%	0.7%	5.0%	u	1.2%	10.4%
Cc1nn(-c2ccc(Cl)c(Cl)c2)c(=O)c2ccccc12	18.6%	25.7%	3.7%	-19.1%	u	-4.3%
Cc1ccc(NC(=O)C2C(=O)N(CCO)C3(C)CC2c2ccccc2O3)cc1 (centres undefined)	19.1%	7.1%	9.6%	-0.9%	u	u
CCOc1cc(/C=N/O)ccc1OCc1ccc([N+](=O)[O-])cc1	-1.5%	-0.2%	5.7%	u	-21.2%	-26.9%

Assay outcomes (PubChem BioAssay)
